EPAC2 antag – antagonists of human EPAC2. AID 720708. Q8WZA2. EPAC2 GEF exchange of Rap1B-BODIPY-GDP, fluorescence. Potency, µM (highest dose often 114 µM), without a hit: at the top dose activity, negative = inhibition, most hits filed as inhibitors. actives 0.18% (n = 360,000); note: % is set by controls: 0 for no effect and ±100 for the full control effect; nearly all actives have a fitted effect of over 45% in size
EPAC1 ag – agonists of human EPAC1; EPAC1 agonist qHTS, biochemical assay; response scale: 100% = response to 6.5 mM cAMP; actives 0.073% (n = 360,000); O95398; Potency, µM (series often up to 154 µM), for inactives: top-dose activation, hits mostly activators; note: nearly all actives have a fitted effect of over 60% in size
Target sequence (O95398 whole entry, looked up): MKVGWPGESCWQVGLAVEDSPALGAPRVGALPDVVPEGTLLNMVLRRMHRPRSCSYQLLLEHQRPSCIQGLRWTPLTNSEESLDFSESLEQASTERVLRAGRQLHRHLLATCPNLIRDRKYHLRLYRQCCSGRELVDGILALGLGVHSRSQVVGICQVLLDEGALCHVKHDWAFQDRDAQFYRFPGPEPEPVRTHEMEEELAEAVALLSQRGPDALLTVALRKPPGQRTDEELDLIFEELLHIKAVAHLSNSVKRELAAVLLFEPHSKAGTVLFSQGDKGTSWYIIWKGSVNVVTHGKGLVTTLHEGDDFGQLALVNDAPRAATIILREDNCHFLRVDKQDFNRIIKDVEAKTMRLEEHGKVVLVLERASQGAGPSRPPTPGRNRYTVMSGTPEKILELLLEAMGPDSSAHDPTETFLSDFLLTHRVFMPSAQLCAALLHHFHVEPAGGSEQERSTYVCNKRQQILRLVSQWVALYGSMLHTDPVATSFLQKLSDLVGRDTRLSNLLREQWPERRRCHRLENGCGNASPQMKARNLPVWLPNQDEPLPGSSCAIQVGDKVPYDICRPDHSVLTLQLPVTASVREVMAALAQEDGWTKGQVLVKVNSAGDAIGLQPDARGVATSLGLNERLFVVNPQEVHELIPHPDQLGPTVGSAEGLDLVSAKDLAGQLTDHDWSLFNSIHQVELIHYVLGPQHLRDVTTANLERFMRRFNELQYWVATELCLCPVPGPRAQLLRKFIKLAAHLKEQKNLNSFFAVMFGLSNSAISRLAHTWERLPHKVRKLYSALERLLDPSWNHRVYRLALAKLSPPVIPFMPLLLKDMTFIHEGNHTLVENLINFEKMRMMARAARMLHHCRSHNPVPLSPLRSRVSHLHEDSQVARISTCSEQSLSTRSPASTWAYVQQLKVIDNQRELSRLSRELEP
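Fluorescent GDP-exchange assay: 100 nM EPAC1 with 250 nM Rap1B preloaded with BODIPY-GDP and 50 uM GDP; compounds tested as concentration series, 5 min at room temperature, then read every 5 min for 30 min (ex 480/em 540 nm); normalized to 6.5 mM cAMP.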
EPAC2 ag – EPAC2 (human) agonism; AID 720711; actives 0.079% (n = 360,000); EPAC2 activation, biochemical qHTS; response scale: 100% = 6.5 mM cAMP response; Q8WZA2; Potency, µM (top dose mostly 154 µM), for inactives: at the highest dose activation, usual class: activators; note: nearly all actives have a fitted effect of over 50% in size
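Exchange assay: 100 nM EPAC2 with 250 nM Rap1B-BODIPY-GDP and 50 uM GDP. Fluorescence (ex 480/em 540 nm) read every 5 min for 30 min at room temperature. Data normalized to 6.5 mM cAMP as agonist control.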
EPAC1 antagonist – EPAC1 (human) antagonism. Potency, µM (highest dose often 115 µM), for inactives: at the top dose activity change, negative = inhibition, usual class: inhibitors. EPAC1 GEF assay, Rap1b-BODIPY-GDP exchange fluorescence. actives 0.14% (n = 360,000). O95398;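 note: plate controls were vehicle for no effect and positive control for full effect; nearly all actives have a fitted effect of over 50% in size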
USP1-UAF1 inh – inhibitors of human USP1/UAF1 deubiquitinase; O94782; recombinant USP1/UAF1, Ub-Rhodamine cleavage fluorescence; Potency, µM (doses to about 57.1 µM), for the others: at the top dose activity change, negative = inhibition, most hits filed as inhibitors; actives 0.23% (n = 390,000); AID 743255; note: % is set by controls: 0 for no effect and ±100 for the full control effect; nearly all actives have a fitted effect of over 60% in size
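USP1/UAF1 complex at 1 nM was preincubated with compound for 15 min at room temperature, then Ub-Rho substrate (150nM final) was added. Fluorescence (480/540 nm) was read kinetically, 6 reads every 60 seconds.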
ALOX12 inh – ALOX12 (human) lipoxygenase inhibition | purified 12hLO, xylenol orange hydroperoxide absorbance | Potency, µM (doses to about 108 µM), for the others: at the top dose activity change, negative = inhibition, usual class: inhibitors | actives 1.1% (n = 580,000) | AID 1671190; note: % is set by controls: 0 for no effect and ±100 for the full control effect
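Purified human 12hLO at 150 nM in 25 mM Hepes, 0.01% Triton X-100, pH 7.0, preincubated 15 min at room temperature with compound. Reaction started with 40 uM arachidonic acid, 30 min at room temperature. Hydroperoxide measured by Fe-xylenol orange, 573/405 nm absorbance ratio.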
An asterisk follows results filed as active; ? = inconclusive; · = no result shown; [ ] = another dose, or the depositor's remark. Most compounds without a hit are left out; they make up all but 1.3% or so of the library. Calls come from the whole dose curve; as a rule, active = well fitted curve in the direction sought with a large enough effect; inconclusive = small, poorly fitted or top-dose-only effect, or another doubt; inactive = no such curve, though single readings can be large; an effect the other way counts as inactive or inconclusive. Potency is the fitted concentration of half-maximal effect.

SMILES | EPAC2 antag | EPAC1 ag | EPAC2 ag | EPAC1 antagonist | USP1-UAF1 inh | ALOX12 inh
CC(Oc1ccc(Cl)cc1Cl)c1ccn[nH]1 (centres undefined) | 45µM* | -6% | 12% | -16% | -8% | 6%
Cc1ccc(/C=C2\SC(N3CCN(C(c4ccccc4)c4ccccc4)CC3)=NC2=O)o1 | 4% | 1% | 17% | -6% | -19% | 3.5µM*
CCC(C(=O)NN1CCCCC1)c1ccccc1 (centres undefined) | · | · | · | · | · | 11%
COc1ccc(OC)c2c1C(=O)c1ccccc1C2=O | 66% | 89µM* | 89µM* | 77% | 32µM* | -5%
O=C(NC1CCN(c2cc(-c3ccc(F)cc3)[nH]n2)C1)c1c[nH]c2ccccc12 (centres undefined) | · | · | · | · | · | 1%
CC1=C[C@@H](CNCc2ccccn2)[C@H](C(C)C)C[C@H]1Cc1nnc(-c2ccccc2)o1 | · | · | · | · | · | 44%[176 µM]
O=C(O)c1cccc(N/N=C/c2cn(-c3ccccc3)nc2-c2cccs2)c1 | -12% | 3% | -12% | -17% | -18% | 45µM*
O=C(Nc1ccccc1)c1ccccc1NC(=O)c1ccccc1[N+](=O)[O-] | -6% | 0% | 16% | -18% | -7% | 423%
Oc1ccc(CN2CCCCC2)c2cccnc12 | 8% | -1% | 5% | 5% | -11% | ?
CCCN1C(=O)[C@@H]2[C@@H](CCN2C(=O)CSCC(=O)O)N(Cc2cccs2)C1=O | · | · | · | · | · | 32µM*
CCNC(=S)NNC(=O)c1cc(-c2cccc(OC)c2)nc2ccccc12 | 4% | -8% | -13% | 5% | -19% | -24%
Cc1ccc(-c2cc(C(=O)N3CCCCC3)c3cc(Br)ccc3n2)o1 | · | · | · | · | · | 8.9µM*
Cc1ccc(C)c(C(=O)CSc2cccc3cccnc23)c1 | · | · | · | · | · | -20%
COc1ccc(NS(=O)(=O)c2ccc(NC(=O)c3ccc(Br)cc3)cc2)nn1 | -5% | 6% | 1% | -5% | -15% | -13%
Cc1ccc(S(=O)(=O)NN(Cc2ccccc2)Cc2ccccc2)cc1 | -2% | -13% | -10% | -3% | -26% | 16µM*
CC(=O)NCCNc1ncncc1-c1ccc(N(C)C)cc1 | · | · | · | · | · | 45µM*
COc1ccc(NC(=O)c2ccc(-c3ncc4cnc(C5=CCOCC5)cn34)cc2)cn1 | · | · | · | · | · | 24%[176 µM]
Cc1ccc(NC(=S)NNc2ccc([N+](=O)[O-])cc2S(=O)(=O)Nc2ccccc2C(=O)O)cc1C | -21% | -13% | -4% | ? | -21% | 10µM*
CCOC1CCCc2oc(-c3ccc(OC)cc3)c(C(=O)NCCCCO)c21 (centres undefined) | -1% | 2% | 9% | ? | · | 13µM*
CCc1c(C)sc(NC(=S)Nc2cccnc2)c1C(=O)OC | 14% | -17% | -8% | -1% | -22% | -24%
Cc1ccc(C(C)C)c(OCCNCCc2ccccc2)c1 | -10% | -2% | 9% | -3% | -21% | 7.9µM*
C=CCN1C(=O)S/C(=C\c2ccc(N3CCOCC3)cc2C)C1=O | 24% | -62% | -38% | 22% | -17% | -13%
CC1CCN(S(=O)(=O)c2ccc(NC(=S)NC(=O)c3ccc(Cl)cc3)cc2)CC1 | 6% | 5% | 10% | 3% | -18% | 14µM*
Fc1cccc(F)c1/C=C/c1ccc2ccccc2n1 | -2% | 0% | 14% | -15% | -15% | -7%
COC(=O)Cc1ccc(NC(=S)Nc2ccccn2)cc1 | 5% | -2% | 1% | 14% | -16% | 40µM*
SMILES | EPAC2 antag | EPAC1 ag | EPAC2 ag | EPAC1 antagonist | USP1-UAF1 inh | ALOX12 inh
CCC(CC)C(=O)Oc1c(Sc2ccccc2[N+](=O)[O-])c(C)nn1C(C)(C)C | -15% | -11% | -7% | -18% | -10% | 3%
O=C(NCC1CC1)c1cccc(OC2CN(Cc3ccc(F)cc3F)C2)c1 | · | · | · | · | · | 25µM*
O=Cc1ccc(OCc2ccccc2Cl)c(Cl)c1 | · | · | · | · | · | -47%
COc1ccccc1N(C)S(=O)(=O)c1ccc(C(=O)Nc2c(C)cccc2C(C)C)cc1 | · | · | · | · | · | 1%
CN1CCN(c2cc(-c3ccoc3)ncn2)CC1 | · | · | · | · | · | 11µM*
Cc1ccccc1CN(C)C1CCN(C)CC1 | 4% | -3% | 3% | -1% | -21% | -10%
O=C1CC(=O)Nc2cc(S(=O)(=O)Nc3ccc(Cl)c(C(F)(F)F)c3)ccc2N1 | 35µM* | -1% | -6% | -26% | -10% | -12%
Cn1c(CN2CCOCC2)nnc1SCc1ccc(Cl)c(Cl)c1 | · | · | · | · | · | 31%
Cc1ccc(CC(=O)Nc2ccc(N(C)C)cc2)cc1 | · | · | · | · | · | 20µM*
CCc1ccccc1OC(C(=O)O)c1ccccc1 (centres undefined) | · | · | · | · | · | 3%
Cc1ccc(NC(=S)/N=C(\N)Nc2nc(C)c3cc(C)c(C)cc3n2)cc1C | -4% | 7% | 1% | 1% | -21% | 35µM*
COc1ccc(Br)c2oc(S)cc(=O)c12 | -6% | 3% | -5% | -7% | 10% | 6.3µM*
CCN1C(=O)/C(=C/C=C2/SCCN2C)SC1=S | -4% | 100µM* | 35µM* | -6% | 25µM* | 5%
CCCCCn1nc(-c2ccccc2)c2nc3ccccc3nc21 | 236% | 2% | 100µM* | 15% | ? | -8%
CCOC(=O)c1ccc(N2CCN(c3cc(C)ccc3C)CC2)c(N)c1 | 3% | -1% | -8% | -9% | -30% | -7%
CCc1noc(C(C)N2CCN(c3oc(C4CC4)nc3C#N)CC2)n1 (centres undefined) | · | · | · | · | · | -7%
Cc1ccccc1-c1nnc2sc(NC(=O)c3ccc(F)cc3)nn12 | · | · | · | · | · | 32µM*
COc1ccc2sc(NC(C)=O)nc2c1 | -2% | 4% | -1% | -2% | 1% | ?
CC1=NN(c2ccccc2)C(=O)/C1=C/c1ccc(Cl)cc1 | 18% | -2% | 10% | -16% | -25% | 6.3µM*
Cc1cccc(N/N=C/c2ccc(C#N)cc2)c1 | · | · | · | · | · | 18µM*
Fc1ccc(NC(=S)NCCc2c[nH]c3ccccc23)cc1 | · | · | · | · | · | -27%
CN(C)Cc1ccc(CNC(=O)/C=C/c2ccsc2)cc1 | · | · | · | · | · | -21%
CC(/C=N/NC(=O)C1CCCCC1)c1ccccc1 (centres undefined) | · | · | · | · | · | 4%
COc1ccc(C2C(C(C)=O)=C(O)C(=O)N2c2nccs2)cc1OC (centres undefined) | -1% | 1% | 7% | -24% | -4% | -34%
COc1cc(-c2cc(C(=O)Nc3c(Cl)cc(Cl)cc3Cl)c3ccccc3n2)cc(OC)c1OC | 4% | -8% | -1% | -2% | -18% | -16%
CN1CC=C2C(C#N)=C(N)C(C#N)(C#N)[C@H](c3cccc(Cl)c3)C2C1 (some centres undefined) | -16% | ? | ? | 19% | -16% | -2%

Assay outcomes: PubChem BioAssay, National Center for Advancing Translational Sciences (NCATS)
